Autofluor counter: flagged as autofluorescent in microsphere protease counterscreen; compound autofluorescence counterscreen, microsphere flow cytometry; stronger effect = higher value; fluorescence intensity (no concentration beside the values); 360,000 compounds, 3.1% hits; AID 624483; in the data active means fluorescence intensity above about 16000; inconclusive means no clear call, values can overlap the other calls
PriA SSB inh: inhibitors of Klebsiella pneumoniae PriA binding to SSB C-terminal tail, primary screen, biochemical, AlphaScreen. PriA–SSB C-terminal tail interaction (Klebsiella pneumoniae). AlphaScreen SSBct-PriA binding, biotinylated peptide. inhibition, % at 33 µM. 430,000 compounds, 0.6% hits; in the data active means inhibition mostly above about 37%, no sharp cut-off; inactive means mostly below about 20%;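 further: plate controls were negative control peptide for no effect and reference peptide for full effect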
MazEF act: activators of E. coli MazEF toxin-antitoxin RNase, primary screen, biochemical, fluorescence, uHTS. activation, % at 20 µM. Endoribonuclease toxin MazF (Escherichia coli (strain K12)), P0AE70. FAM/BHQ RNA-DNA oligo cleavage fluorescence, 5 h. 350,000 compounds, 0.32% hits; in the data active means activation above about 50%
Target sequence (P0AE70 whole entry, looked up): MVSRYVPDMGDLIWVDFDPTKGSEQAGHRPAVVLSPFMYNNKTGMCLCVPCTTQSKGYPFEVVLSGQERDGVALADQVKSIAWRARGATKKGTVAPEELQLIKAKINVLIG
BoNT-F LC inh: BoNT/F light chain protease inhibitors, primary screen, biochemical, flow cytometry, MLPCN library. Multiplex microsphere protease cleavage assay. inhibition, % at 10 µM. 360,000 compounds, 0.22% hits. Botulinum neurotoxin type F light chain protease (Clostridium botulinum); in the data active means inhibition above about 35%, passing the limit was not always enough; inconclusive means no clear call, values can overlap the other calls; further: plate controls were buffer without enzyme for full effect and enzyme alone for no effect
Anthrax LF inh2: Bacillus anthracis LF protease inhibitors, primary screen, biochemical, multiplex microsphere, MLPCN library; inhibition, % at 10 µM; Lethal factor (Bacillus anthracis), P15917; multiplex microsphere protease cleavage assay; AID 588501, 2011; 360,000 compounds, 0.12% hits; further: plate controls were buffer without enzyme for full effect and enzyme alone for no effect
BoNT A protease: BoNT/A light chain protease inhibitors, primary screen, biochemical, flow cytometry, MLPCN library. Botulinum neurotoxin type A light chain protease (Clostridium botulinum A str. ATCC 3502). multiplex microsphere protease substrate cleavage. inhibition, % at 10 µM. 360,000 compounds, 0.17% hits; further: plate controls were buffer without enzyme for full effect and enzyme alone for no effect
Starred values were filed as active, the others as inactive; ? = inconclusive; nt = no result shown; + = active, no number. A selection: hits, their analogues and other compounds. The true share with any hit is near 3.3%. Unless noted, no stated cut-off is given here; in the data, active means inhibition above about 30%; inconclusive means no clear call, values can overlap the other calls; inactive means below that.

SMILES	Autofluor counter	PriA SSB inh	MazEF act	BoNT-F LC inh	Anthrax LF inh2	BoNT A protease
O=C(NCCC1=CCCCC1)C(=O)NCc1ccccc1Cl	16906*	-4	5	-5	1	?
CCOc1ccc2[nH]c(=O)c(CN(Cc3cccnc3)C(=O)Nc3ccccc3OC)cc2c1	2483	-3	-3	0	-8	0
Cc1ccc(C(=O)N2N=C(c3ccccc3O)CC2c2ccccc2)cc1 (centres undefined)	2967	4	2	9	17	-2
Cc1cc(S(=O)(=O)NCCN2CCOCC2)c(Cl)cc1Cl	nt	-8	nt	nt	nt	nt
CCN(CC)c1ccc2cc(-c3nc4ccccc4[nH]3)c(=O)oc2c1	14129	-22	nt	59*	28	33*
Cn1nc(CNC(=O)COc2cccc3c2OC(C)(C)C3)cc1-c1ccncc1	nt	-7	nt	nt	nt	nt
Cc1cc(CNC(=O)Cc2c(F)cccc2Cl)c(C)o1	nt	-13	nt	nt	nt	nt
COc1ccc(Cn2c(/C=C/c3ccccc3)nc3ccccc32)cc1	24328*	-67	3	-4	2	-1
O=C(CCN1C(=O)c2ccccc2C1=O)NCCC1=CCCCC1	20662*	-14	-7	8	-16	8
COCCCn1c(=O)/c(=C\c2ccccc2OC(F)F)s/c1=C(/C#N)C(=O)NCCOC	4543	nt	83*	-7	-13	0
O=C1N/C(=N\N=C\c2ccc3ncccc3c2)SC1Cc1ccc(SC(F)F)cc1 (centres undefined)	20635*	nt	-5	4	1	?
C/C(=C1/SC(N2CC(C)OC(C)C2)=NC1=O)c1ccccc1 (centres undefined)	19965*	-15	2	-1	-4	-1
O=C(Nc1nc2c(s1)CN(C(=O)C1(c3ccccc3)CCOCC1)CC2)c1ccoc1	nt	8	nt	nt	nt	nt
COc1cc(C(=O)Nc2ccc(F)c(Cl)c2)nc2ccc(Cl)cc12	nt	-16	nt	nt	nt	nt
COc1cccc(-c2nnc(SCc3nc4ccccc4[nH]3)n2N)c1	2716	0	3	-10	0	-2
CCOc1ccccc1NC(=O)C1CCN(S(C)(=O)=O)CC1	3274	9	3	?	16	5
O=C(c1ccc(-n2cccc2)cc1)N1CC(c2nc(-c3cccc(Cl)c3)no2)C1	nt	1	nt	nt	nt	nt
CCn1ncc(C2=NOC(C(=O)NCc3ccc(Cl)cc3)C2)c1C (centres undefined)	21413*	-6	2	3	3	2
O=C(c1ccccc1)c1ccc(OCC(O)CN2CCN(S(=O)(=O)N3CCCCC3)CC2)cc1 (centres undefined)	23589*	3	6	2	0	0
Cc1cc(N(CN2CCCC2=O)C(=O)c2ccccc2)no1	23950*	-17	7	-5	0	-2
Cc1ccc(S(=O)(=O)N2CCN=C2SCc2ccc(Cl)c(Cl)c2)cc1	2587	-8	+	1	-1	0
CCN(CC)c1ccc(NC(=O)CCCn2nc(-c3ccco3)ccc2=O)c(C)c1	nt	-4	nt	nt	nt	nt
COc1ccc(OC)c(-c2cc(C(=O)Nc3c(C)nn(Cc4ccccc4Cl)c3C)no2)c1	12387	-15	-3	-9	-5	-1
O=C(CC1Sc2ncnn2C1=O)Nc1ccc(Cl)cc1 (centres undefined)	nt	-3	-7	nt	nt	nt
CN1OC[C@@H]2CN(C(=O)C(C)(C)C)[C@H](c3cccc(Br)c3)C[C@@H]21	3777	-1	53*	-2	-4	0
SMILES	Autofluor counter	PriA SSB inh	MazEF act	BoNT-F LC inh	Anthrax LF inh2	BoNT A protease
Cn1c(=O)c2c(nc(CN3CCC(C(N)=O)CC3)n2CCc2ccccc2)n(C)c1=O	19348*	-8	4	3	-1	?
Cc1cccc(CNC(=O)c2ccccc2N)c1	6202	-7	-5	17	6	4
CCOCCCN1C(=O)CN(C2CCCCC2)C(=O)C1c1ccc(OC)c(OC)c1 (centres undefined)	10813	1	3	5	3	0
CCOC(=O)c1[nH]c(C)c(C(=O)OCCN2C(=O)c3ccccc3C2=O)c1C	20341*	-5	7	-5	-8	-2
O=C1CC(C(=O)N(c2ccc(F)cc2)C(C(=O)NC2CCCC2)c2ccccn2)CS1 (centres undefined)	22756*	-19	0	0	-1	1
Cc1ccc(S(=O)(=O)Nc2ccccc2C(=O)Nc2ccc(-c3ccc(NC(=O)c4ccccc4NS(=O)(=O)c4ccc(C)cc4)c(C)c3)cc2C)cc1	nt	-7	nt	nt	nt	nt
COC(=O)C1=C(C)Nc2ncnn2C1c1ccccn1 (centres undefined)	21583*	-10	3	2	1	2
O=C(NC1CC2CCCC(C1)N2C(=O)Nc1ccc(Cl)c(C(F)(F)F)c1)C1CC1 (centres undefined)	3448	-7	4	-5	-6	-1
O=S(=O)(NCC(c1ccco1)S(=O)(=O)c1ccc(F)cc1)c1ccc2c(c1)OCCO2 (centres undefined)	nt	-10	nt	nt	nt	nt
O=C1NCCCC2c3c(cc(Br)c(O)c3Br)OC12N1CCOCC1 (centres undefined)	20273*	-6	3	9	4	6
Cc1c(C)c(C)c(S(=O)(=O)NCCc2ccc3c(c2)CCCN3C)c(C)c1C	nt	3	nt	nt	nt	nt
COc1ccc(S(=O)(=O)Nc2ccccc2C(=O)N2CCOCC2)cc1Cl	17400*	-6	2	-62	-13	-40
COC1(CNS(=O)(=O)c2c(C)noc2C)CCSC1 (centres undefined)	nt	19	nt	nt	nt	nt
O=C(Nc1nc(CCC(=O)N2CCc3ccccc3C2)cs1)c1ccc[nH]c1=O	nt	-10	nt	nt	nt	nt
COc1ccc2c(c1)c1ncn(CCN3CCCCC3)c(=O)c1n2C	10891	-2	5	2	-6	0
O=C1c2cnc3nc(SCc4ccccc4)nn3c2CC2c3ccccc3CCN12 (centres undefined)	22144*	9	1	9	2	3
CCOC(=O)Cn1nc(C)n(-c2ccccc2)c1=O	22724*	-5	5	2	1	0
CCCc1cc(=O)[nH]c(Nc2ccc(N3CCCCC3)cc2)n1	20834*	16	11	-14	-9	2
CC(=O)Nc1nnc(/C=C/c2cccc([N+](=O)[O-])c2)s1	4252	2	8	63*	-2	0
COc1ccc(-c2nc(N)ns2)cc1OC	nt	-11	nt	nt	nt	nt
O=C(O)CCN1C(=O)/C(=C/c2cc([N+](=O)[O-])ccc2OCc2ccccc2Cl)SC1=S	nt	5	nt	nt	nt	nt
Cc1cccc(-c2nnc3n2N=C(c2ccccc2)CS3)c1	20710*	5	-1	-2	0	?
COC(=O)Nc1sc2c(c1C(=O)NC1CC1)CCCCCC2	16545*	-14	2	0	-2	0
CN1C(=O)C(Cc2nc3ccccc3c(=O)n2-c2ccccc2)c2ccccc21 (centres undefined)	19805*	-5	-7	2	-1	?
O=CN(/C=C1\Sc2ccccc2C1=O)Cc1ccccc1	22692*	7	-22	3	1	2
O=C(Cn1nc(-c2ccccc2)ccc1=O)NCCCN1CCOCC1	5185	3	4	-8	-4	0
COC(=O)c1ccc(COc2nc(C)cc(C)c2C#N)o1	9660	-11	-11	4	-2	0
O=C(NCCCN1CCN(CCCNC(=O)c2ccccc2F)CC1)c1ccccc1F	10006	61*	-5	2	10	0
CCN(CC)c1ccc2nc3ccc(N)cc3[n+](-c3ccccc3)c2c1	3078	54*	-68	-40	1	34*
